17 compounds from ChEMBL document CHEMBL1961873, “Compounds: GSK PKIS; Assays: Nanosyn kinase panel” (2012) can be followed below.

For experiment [1], the target named is Casein kinase I isoform gamma-2 (Homo sapiens) (UniProt P78368). Conditions: at 1 µM.
The target of experiment [2] is Casein kinase I isoform gamma-3 (Homo sapiens) (UniProt Q9Y6M4). Conditions: at 0.1 µM.
The target is the same in experiment [3]. Conditions: at 1 µM.
Experiment [4] has as its target Cyclin-dependent kinase 1 (Homo sapiens) (UniProt P06493). Conditions: at 0.1 µM.
The target is the same in experiment [5]. Conditions: at 1 µM.
Experiment [6] addresses Cyclin-dependent kinase 2 (Homo sapiens) (UniProt P24941). Conditions: at 0.1 µM.
Experiment [7] shares this target. Conditions: at 1 µM.
The target is the same in experiment [8]. Conditions: at 0.1 µM. This is another data set of the same source.
The target is the same in experiment [9]. Conditions: at 1 µM. This is another data set of the same source.
Experiment [10] concerns the target CDK3/Cyclin E (Homo sapiens) (UniProt P24864+Q00526). Conditions: at 0.1 µM.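 Further: reported percentages are mean inhibition values.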

Chain of Cyclin-dependent kinase 1 (Homo sapiens) (P06493 whole entry, looked up): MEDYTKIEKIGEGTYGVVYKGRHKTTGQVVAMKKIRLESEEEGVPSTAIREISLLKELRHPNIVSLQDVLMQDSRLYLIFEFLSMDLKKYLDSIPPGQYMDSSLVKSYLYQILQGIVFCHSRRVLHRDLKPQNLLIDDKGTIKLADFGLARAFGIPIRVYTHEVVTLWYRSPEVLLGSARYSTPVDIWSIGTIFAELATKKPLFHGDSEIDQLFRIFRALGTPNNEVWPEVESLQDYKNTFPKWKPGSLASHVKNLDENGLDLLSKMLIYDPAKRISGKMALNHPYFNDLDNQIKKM
Chain of CDK3/Cyclin E (Homo sapiens) (P24864 whole entry, looked up): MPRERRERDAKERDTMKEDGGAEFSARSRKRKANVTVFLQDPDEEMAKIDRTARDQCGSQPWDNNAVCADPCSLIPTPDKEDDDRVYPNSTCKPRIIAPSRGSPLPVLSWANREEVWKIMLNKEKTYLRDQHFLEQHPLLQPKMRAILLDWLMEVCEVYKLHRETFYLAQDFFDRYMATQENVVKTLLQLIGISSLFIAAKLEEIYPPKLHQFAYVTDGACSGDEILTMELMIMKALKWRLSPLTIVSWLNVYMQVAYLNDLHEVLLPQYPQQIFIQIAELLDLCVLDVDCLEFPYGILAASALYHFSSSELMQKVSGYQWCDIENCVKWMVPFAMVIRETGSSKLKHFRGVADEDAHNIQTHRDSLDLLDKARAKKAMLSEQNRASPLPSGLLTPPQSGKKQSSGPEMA
Chain of CDK3/Cyclin E (Homo sapiens) (Q00526 whole entry, looked up): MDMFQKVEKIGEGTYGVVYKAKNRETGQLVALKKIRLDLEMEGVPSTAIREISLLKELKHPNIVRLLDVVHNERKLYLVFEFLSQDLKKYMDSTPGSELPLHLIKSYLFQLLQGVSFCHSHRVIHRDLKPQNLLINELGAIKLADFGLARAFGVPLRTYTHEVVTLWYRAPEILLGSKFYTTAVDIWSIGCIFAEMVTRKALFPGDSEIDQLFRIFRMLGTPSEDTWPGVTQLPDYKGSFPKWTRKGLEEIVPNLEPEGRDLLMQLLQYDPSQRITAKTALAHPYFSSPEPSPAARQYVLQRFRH
Chain of Casein kinase I isoform gamma-2 (Homo sapiens) (P78368 whole entry, looked up, canonical isoform): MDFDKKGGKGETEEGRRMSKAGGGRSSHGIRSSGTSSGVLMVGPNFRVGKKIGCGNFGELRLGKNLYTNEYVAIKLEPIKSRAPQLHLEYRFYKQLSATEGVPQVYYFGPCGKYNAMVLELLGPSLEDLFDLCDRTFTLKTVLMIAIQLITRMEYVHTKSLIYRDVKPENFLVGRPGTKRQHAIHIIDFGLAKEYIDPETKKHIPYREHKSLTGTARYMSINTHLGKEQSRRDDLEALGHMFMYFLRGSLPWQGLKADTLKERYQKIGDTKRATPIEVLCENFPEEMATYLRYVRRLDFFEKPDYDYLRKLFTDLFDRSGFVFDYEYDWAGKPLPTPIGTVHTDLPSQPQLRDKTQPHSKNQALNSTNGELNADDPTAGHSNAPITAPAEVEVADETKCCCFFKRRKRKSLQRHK
Chain of Casein kinase I isoform gamma-3 (Homo sapiens) (Q9Y6M4 whole entry, looked up, canonical isoform): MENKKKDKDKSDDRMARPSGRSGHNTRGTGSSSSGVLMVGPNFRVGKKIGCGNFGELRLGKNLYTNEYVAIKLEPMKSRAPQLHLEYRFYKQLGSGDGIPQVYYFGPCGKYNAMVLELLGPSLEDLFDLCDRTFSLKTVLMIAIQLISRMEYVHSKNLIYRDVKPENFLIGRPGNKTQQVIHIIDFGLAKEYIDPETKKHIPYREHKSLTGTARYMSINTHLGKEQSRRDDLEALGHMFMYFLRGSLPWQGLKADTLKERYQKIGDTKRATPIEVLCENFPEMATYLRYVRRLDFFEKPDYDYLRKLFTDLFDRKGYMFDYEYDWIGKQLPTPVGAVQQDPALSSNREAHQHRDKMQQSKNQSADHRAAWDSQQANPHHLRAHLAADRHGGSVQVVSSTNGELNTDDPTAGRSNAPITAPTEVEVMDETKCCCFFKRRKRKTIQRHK

One may read the inhibition as the relative decrease from the control value, in per cent. `CN(C)CCOc1ccc(-c2cc(-c3ccc4c(c3)CCC4=NO)c(-c3ccncc3)o2)cc1`: the inhibition was -0.77% in [1]; -0.76% in experiment [2]; -0.08% in [3]; 0.53% in [4]; 1.85% in experiment [5]; -0.07% in experiment [6]. The inhibition in [7] is 0.53%; in [8] it was -0.38%; in experiment [9], 0.33%; in [10], -2.82%.
As to `CS(=O)(=O)CCNCc1ccc(-c2ccc3ncnc(Nc4ccc(OCc5ccccc5)c(Br)c4)c3c2)o1`, the inhibition is -0.24% in experiment [1]; -0.8% in [2]; -2.02% in experiment [3]; -4.43% in experiment [4]; -2.83% in [5]; -2.31% in experiment [6]. In addition, the inhibition in experiment [7] is -1.03%; in [8], -1.96%; in experiment [9], -0.05%; in [10], -2.03%.
In the case of `Clc1ccc(CNc2nccc(-c3cnn4ncccc34)n2)cc1`, the inhibition in experiment [1] was 12%; in experiment [2] it was -0.98%; in experiment [3], 12.9%; in experiment [4], 7.01%; in experiment [5] it was 36.3%; in [6], 4.06%. Also, the inhibition in experiment [7] worked out at 17.6%; in experiment [8], 4.31%; in experiment [9], 21.5%; in [10] it was 3.02%.
Take `CCc1ccc(Oc2nccc(-c3c(-c4ccc(F)cc4)ncn3C3CCNCC3)n2)cc1`: the inhibition is 11.5% in experiment [1]; 6.23% in experiment [2]; 30% in experiment [3]; 2.36% in experiment [4]; 2.02% in [5]; 3.63% in experiment [6]. The inhibition in experiment [7] is 2.75%; in experiment [8], 2.03%; in experiment [9] it was 2.75%; in [10], -2.23%.
Regarding `Cc1nnc(-c2ccc(C)c(-c3ccc(C(=O)NCc4ccc(Cl)cc4)cc3)c2)o1`, the inhibition in experiment [1] was 1.06%; in [2] it was -1.5%; in experiment [3], -0.65%; in experiment [4], -3.13%; in experiment [5], -1.46%; in experiment [6], -1.4%. Further, the inhibition in experiment [7] is -2.99%; in experiment [8], 0.91%; in experiment [9], 0.03%; in experiment [10], 4.6%.
Turning to `CCC(=O)Nc1ccc(C)c(-c2ccc(C(=O)NCC3CC3)cc2)c1`, the inhibition was 3.16% in experiment [1]; 1.58% in [2]; 1.61% in experiment [3]; 2.88% in [4]; 2.38% in [5]; 3.84% in experiment [6]. The inhibition was 3.06% in experiment [7], 3.5% in experiment [8], 4.47% in [9] and -1.57% in experiment [10].
For `CCS(=O)(=O)c1ccc(OC)c(Nc2ncc(-c3ccccc3Cl)o2)c1`, the inhibition in experiment [1] is 1.51%; in [2], -0.55%; in experiment [3] it was 0.35%; in experiment [4] it was 0.87%; in [5] it was 0.32%; in [6], 0.49%. Also, the inhibition in experiment [7] was 3.52%; in experiment [8], -0.35%; in [9], 1.49%; in [10] it was -7.09%.
With `CN(C)CCCNc1nccc(-c2c(-c3ccc(F)cc3)nn3cc(C(F)(F)F)ccc23)n1`, the inhibition in experiment [1] is -1.02%; in experiment [2], -3.53%; in experiment [3], -1.67%; in experiment [4], -1.9%; in experiment [5], 1.74%; in experiment [6] it was -2.76%. Moreover, the inhibition in experiment [7] is 3.18%; in experiment [8], -2.39%; in experiment [9], 1.3%; in [10], 0.59%.
Take `COc1cc(Nc2ncc3c(C)nc(-c4cccc(C(F)(F)F)c4)n3n2)cc(OC)c1OC`: the inhibition in [1] came to 3.91%; in experiment [2], 2.45%; in experiment [3], 4.96%; in experiment [4] it was 0.7%; in [5], 6.83%; in experiment [6] it was 3.13%. In addition, the inhibition in experiment [7] was determined as 20.8%; in [8], 6%; in experiment [9], 28.8%; in experiment [10], 2.35%.
Regarding `NC(=O)c1cc(-c2ccc(F)cc2)cc(-c2ccncc2)c1N`, the inhibition was found to be 6.08% in experiment [1]; 4.13% in [2]; 2.66% in experiment [3]; 0.65% in experiment [4]; 0.73% in experiment [5]; 2.41% in experiment [6]. In addition, the inhibition was -6.47% in experiment [7], 2.49% in experiment [8], 2.14% in [9] and 4.68% in experiment [10].
For the compound `O=C1NC(=O)C(c2cccc(Cl)c2)=C1Nc1ccc(Cl)c(C(=O)O)c1`, the inhibition in [1] came out at 3.4%; in experiment [2], 1.59%; in experiment [3], 0.02%; in experiment [4] it was 0.24%; in [5], 2.57%; in experiment [6], 2%. Moreover, the inhibition in [7] came out at 9.11%; in experiment [8] it was 1.73%; in experiment [9], 1.86%; in [10], 3.54%.
In the case of `CN1CCN(CCCNc2nc3ccc(Oc4ccc(NC(=O)Nc5cc(C(F)(F)F)ccc5F)cc4)cc3[nH]2)CC1`, the inhibition in experiment [1] is -2.41%; in [2], -3.59%; in experiment [3], -4.66%; in experiment [4], -2.5%; in experiment [5], -3.79%; in experiment [6], -3.51%. In addition, the inhibition was 5.29% in experiment [7], -2.32% in experiment [8], -2.03% in [9] and 0.7% in experiment [10].
`CCN(CC)Cc1ccc(Nc2nccc(-c3cnn4ncccc34)n2)cc1`: the inhibition amounted to 13.7% in experiment [1]; 0.62% in experiment [2]; 10.6% in experiment [3]; 36.3% in [4]; 68.1% in [5]; 39.5% in experiment [6]. Also, the inhibition in experiment [7] stood at 82.5%; in experiment [8] it was 40.4%; in experiment [9], 70.1%; in [10], 28.6%.
Consider `COc1ccc2ncn(-c3cc(O[C@H](C)c4ccccc4Cl)c(C(N)=O)s3)c2c1`, for which the inhibition in experiment [1] was 0.41%; in experiment [2], -0.98%; in [3] it was -2.81%; in experiment [4] it was -3.45%; in experiment [5] it was -2.45%; in experiment [6], -2.63%. The inhibition in experiment [7] was -1.27%; in experiment [8], -1.28%; in [9], 1.93%; in experiment [10] it was -2.44%.
As for `CCS(=O)(=O)c1ccc(OC)c(Nc2ncc(-c3cccc(-c4ccccc4F)c3)o2)c1`, the inhibition in experiment [1] was -0.35%; in [2], 0.39%; in experiment [3], 0.12%; in experiment [4] it was 0.67%; in [5], 2.37%; in [6], 1.76%. In addition, the inhibition in experiment [7] was found to be 7.78%; in experiment [8] it was 0.27%; in experiment [9], 3.78%; in experiment [10], 0.64%.
With `Fc1ccc(-c2c(-c3ccncc3)nc3n2CCS3)cc1`, the inhibition in [1] was -0.73%; in [2], -3.04%; in experiment [3] it was -1.19%; in [4], -4.51%; in experiment [5] it was -4.05%; in experiment [6], -1.82%. In addition, the inhibition in [7] was -3.21%; in experiment [8], -1.42%; in experiment [9], 0.06%; in experiment [10] it was 2.29%.
As for `C#Cc1cccc(Nc2ncnc3ccc(OCCCCNCCS(C)(=O)=O)cc23)c1`, the inhibition in experiment [1] was 1.61%; in experiment [2], -0.3%; in experiment [3], 0.33%; in experiment [4], -2.94%; in experiment [5], -2.94%; in experiment [6] it was -1.15%. Further, the inhibition was -0.68% in [7], 0.97% in experiment [8], 1.11% in experiment [9] and 3.19% in experiment [10].
